Test results taken from the supplement of paper PMC10849652.
Targets with a hit are over-represented here; the source holds about 7,900 in all. About 0.6% of all pairs of compound and target were hits. Values without a mark were called inactive.

What follows are targets tested with COc1cccc2cc(-c3nc([C@H]4CC[C@H](C(=O)O)CC4)n4ncnc(N)c34)[nH]c12 (assay: log2 fold change, soluble protein after heating vs DMSO (PISA); higher = thermal stabilisation; K562 cells, 10 uM, 30 min; active = over 0.2 and 3.5 SD of the protein, either way, in both replicates (recomputed)).
Procedure, shortened: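 K562 cells at 2×10^6 cells/mL were treated with 10 μM compound for 30 min. Aliquots were heated for 3 min across 48°C-58°C, pooled, and extracted in PBS with 0.5% NP-40 at 4°C; soluble protein was the supernatant after 21,000xg for 90 min. Soluble protein was quantified by TMTpro 16plex LC-MS/MS with channel sums equalised, and reported as log2 fold change in thermal stability against DMSO controls, with values from duplicates.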

Chain of UniProt Q9Y2U8 (Q9Y2U8 whole entry, looked up): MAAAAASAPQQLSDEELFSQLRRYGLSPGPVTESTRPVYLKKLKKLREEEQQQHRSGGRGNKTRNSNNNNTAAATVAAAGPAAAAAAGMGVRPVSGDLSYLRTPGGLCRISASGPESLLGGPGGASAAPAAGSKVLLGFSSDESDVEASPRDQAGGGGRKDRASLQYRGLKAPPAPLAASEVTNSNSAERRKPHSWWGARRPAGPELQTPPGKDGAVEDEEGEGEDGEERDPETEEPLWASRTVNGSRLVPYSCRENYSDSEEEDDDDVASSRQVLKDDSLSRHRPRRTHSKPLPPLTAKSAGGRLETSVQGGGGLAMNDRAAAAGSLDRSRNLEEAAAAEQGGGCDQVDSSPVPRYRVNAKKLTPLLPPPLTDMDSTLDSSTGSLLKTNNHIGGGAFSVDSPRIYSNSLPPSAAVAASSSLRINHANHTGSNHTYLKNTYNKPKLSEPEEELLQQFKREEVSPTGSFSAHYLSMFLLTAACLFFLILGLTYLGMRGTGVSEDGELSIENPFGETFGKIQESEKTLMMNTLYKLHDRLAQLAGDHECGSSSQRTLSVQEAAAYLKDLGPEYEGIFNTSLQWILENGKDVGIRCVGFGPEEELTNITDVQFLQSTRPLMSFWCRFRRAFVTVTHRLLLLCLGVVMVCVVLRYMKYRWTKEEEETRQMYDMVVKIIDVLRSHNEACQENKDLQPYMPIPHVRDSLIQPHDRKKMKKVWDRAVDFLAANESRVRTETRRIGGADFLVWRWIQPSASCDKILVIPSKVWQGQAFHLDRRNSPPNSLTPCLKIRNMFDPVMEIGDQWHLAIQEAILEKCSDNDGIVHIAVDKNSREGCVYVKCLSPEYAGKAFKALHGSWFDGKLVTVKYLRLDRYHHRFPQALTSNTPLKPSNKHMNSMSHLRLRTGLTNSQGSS
Chain of UniProt O94829 (O94829 whole entry, looked up): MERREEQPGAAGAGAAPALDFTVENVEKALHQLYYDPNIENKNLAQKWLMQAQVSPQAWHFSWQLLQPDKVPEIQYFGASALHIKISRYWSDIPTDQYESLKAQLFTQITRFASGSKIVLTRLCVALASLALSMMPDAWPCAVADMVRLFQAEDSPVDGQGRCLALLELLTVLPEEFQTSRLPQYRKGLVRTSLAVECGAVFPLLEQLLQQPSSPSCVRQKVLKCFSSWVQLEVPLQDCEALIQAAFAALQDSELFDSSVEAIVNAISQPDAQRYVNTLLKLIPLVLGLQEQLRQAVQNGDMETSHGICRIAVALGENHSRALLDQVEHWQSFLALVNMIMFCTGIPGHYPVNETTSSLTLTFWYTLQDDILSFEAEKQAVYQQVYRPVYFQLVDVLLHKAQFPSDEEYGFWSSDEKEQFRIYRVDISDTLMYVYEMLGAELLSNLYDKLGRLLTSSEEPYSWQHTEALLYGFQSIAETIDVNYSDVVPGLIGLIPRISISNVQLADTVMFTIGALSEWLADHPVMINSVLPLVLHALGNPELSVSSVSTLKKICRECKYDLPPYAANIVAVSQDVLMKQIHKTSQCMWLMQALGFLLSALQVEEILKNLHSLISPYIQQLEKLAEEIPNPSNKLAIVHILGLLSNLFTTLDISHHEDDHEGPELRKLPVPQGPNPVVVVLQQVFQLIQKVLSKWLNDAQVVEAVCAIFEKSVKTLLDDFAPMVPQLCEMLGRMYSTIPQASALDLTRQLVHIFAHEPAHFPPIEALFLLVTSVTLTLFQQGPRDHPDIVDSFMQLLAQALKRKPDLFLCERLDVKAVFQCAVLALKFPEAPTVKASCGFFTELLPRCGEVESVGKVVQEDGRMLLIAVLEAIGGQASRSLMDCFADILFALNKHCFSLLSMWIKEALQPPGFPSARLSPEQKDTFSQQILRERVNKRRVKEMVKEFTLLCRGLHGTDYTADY
Chain of UniProt Q02750 (Q02750 whole entry, looked up): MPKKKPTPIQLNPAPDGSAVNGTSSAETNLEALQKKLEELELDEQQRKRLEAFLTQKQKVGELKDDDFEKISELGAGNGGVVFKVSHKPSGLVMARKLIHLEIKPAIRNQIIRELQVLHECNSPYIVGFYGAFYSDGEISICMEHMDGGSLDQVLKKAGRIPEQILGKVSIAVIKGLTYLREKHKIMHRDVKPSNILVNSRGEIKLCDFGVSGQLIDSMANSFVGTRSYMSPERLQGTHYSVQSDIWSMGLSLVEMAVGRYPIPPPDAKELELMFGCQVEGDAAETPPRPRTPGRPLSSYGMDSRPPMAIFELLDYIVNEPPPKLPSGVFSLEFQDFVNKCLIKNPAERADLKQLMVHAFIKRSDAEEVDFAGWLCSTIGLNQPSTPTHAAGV
Chain of UniProt Q96GA3 (Q96GA3 whole entry, looked up): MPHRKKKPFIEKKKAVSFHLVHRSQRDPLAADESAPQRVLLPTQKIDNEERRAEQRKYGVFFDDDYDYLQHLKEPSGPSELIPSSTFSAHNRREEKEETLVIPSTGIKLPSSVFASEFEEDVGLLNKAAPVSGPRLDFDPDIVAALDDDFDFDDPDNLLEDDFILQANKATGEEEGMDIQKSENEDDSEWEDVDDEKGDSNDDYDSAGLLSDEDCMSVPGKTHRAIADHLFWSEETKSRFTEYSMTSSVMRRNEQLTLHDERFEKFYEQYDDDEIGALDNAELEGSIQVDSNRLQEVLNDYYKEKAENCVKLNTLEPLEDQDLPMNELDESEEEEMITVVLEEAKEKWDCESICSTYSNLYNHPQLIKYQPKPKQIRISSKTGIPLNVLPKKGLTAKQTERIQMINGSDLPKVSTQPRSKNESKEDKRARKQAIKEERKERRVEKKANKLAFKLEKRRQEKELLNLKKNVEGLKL
Chain of UniProt Q9UGP4 (Q9UGP4 whole entry, looked up): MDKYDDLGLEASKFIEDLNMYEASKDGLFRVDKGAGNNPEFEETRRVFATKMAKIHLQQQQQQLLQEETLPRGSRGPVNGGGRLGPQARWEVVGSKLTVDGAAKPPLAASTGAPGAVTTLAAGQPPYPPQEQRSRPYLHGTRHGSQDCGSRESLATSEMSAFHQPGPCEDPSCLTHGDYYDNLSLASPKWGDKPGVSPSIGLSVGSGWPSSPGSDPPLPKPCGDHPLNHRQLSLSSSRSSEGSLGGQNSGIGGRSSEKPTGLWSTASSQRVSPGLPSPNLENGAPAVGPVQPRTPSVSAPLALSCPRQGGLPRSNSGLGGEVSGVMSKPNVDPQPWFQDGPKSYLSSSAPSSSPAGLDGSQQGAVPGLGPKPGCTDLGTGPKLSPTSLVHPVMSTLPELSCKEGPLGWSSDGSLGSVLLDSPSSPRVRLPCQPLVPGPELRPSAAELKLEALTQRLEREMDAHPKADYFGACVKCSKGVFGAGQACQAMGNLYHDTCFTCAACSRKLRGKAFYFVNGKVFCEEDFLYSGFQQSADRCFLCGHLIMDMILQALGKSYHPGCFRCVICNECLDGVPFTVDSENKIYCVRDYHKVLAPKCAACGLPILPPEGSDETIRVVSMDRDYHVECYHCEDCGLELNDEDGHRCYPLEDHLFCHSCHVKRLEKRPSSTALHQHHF
Chain of UniProt Q9Y287 (Q9Y287 whole entry, looked up): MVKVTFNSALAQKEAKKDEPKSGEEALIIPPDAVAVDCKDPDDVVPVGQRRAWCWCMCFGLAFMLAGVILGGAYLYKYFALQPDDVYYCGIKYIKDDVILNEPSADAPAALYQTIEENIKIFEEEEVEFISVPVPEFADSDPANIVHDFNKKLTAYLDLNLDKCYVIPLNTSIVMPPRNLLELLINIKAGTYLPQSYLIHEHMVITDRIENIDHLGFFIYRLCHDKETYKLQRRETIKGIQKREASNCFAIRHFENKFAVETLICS
Chain of UniProt Q9Y496 (Q9Y496 whole entry, looked up): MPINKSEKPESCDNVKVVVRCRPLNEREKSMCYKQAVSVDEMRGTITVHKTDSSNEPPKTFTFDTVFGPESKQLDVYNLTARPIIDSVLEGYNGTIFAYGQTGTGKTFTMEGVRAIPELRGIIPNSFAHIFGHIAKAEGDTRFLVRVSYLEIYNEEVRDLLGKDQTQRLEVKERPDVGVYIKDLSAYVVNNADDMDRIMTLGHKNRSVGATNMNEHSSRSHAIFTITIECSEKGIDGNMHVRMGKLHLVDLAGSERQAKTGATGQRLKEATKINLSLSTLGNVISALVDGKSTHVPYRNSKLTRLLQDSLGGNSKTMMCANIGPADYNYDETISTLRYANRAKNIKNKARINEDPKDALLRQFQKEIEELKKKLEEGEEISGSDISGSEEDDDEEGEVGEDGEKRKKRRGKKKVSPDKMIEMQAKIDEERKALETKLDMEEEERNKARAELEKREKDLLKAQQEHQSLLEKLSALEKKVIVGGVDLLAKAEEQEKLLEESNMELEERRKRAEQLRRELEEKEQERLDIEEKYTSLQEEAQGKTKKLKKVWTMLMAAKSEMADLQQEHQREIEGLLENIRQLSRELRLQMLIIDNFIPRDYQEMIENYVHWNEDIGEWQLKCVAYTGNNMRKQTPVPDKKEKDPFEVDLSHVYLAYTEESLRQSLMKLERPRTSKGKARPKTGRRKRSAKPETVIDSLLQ
Chain of UniProt Q9H0B6 (Q9H0B6 whole entry, looked up): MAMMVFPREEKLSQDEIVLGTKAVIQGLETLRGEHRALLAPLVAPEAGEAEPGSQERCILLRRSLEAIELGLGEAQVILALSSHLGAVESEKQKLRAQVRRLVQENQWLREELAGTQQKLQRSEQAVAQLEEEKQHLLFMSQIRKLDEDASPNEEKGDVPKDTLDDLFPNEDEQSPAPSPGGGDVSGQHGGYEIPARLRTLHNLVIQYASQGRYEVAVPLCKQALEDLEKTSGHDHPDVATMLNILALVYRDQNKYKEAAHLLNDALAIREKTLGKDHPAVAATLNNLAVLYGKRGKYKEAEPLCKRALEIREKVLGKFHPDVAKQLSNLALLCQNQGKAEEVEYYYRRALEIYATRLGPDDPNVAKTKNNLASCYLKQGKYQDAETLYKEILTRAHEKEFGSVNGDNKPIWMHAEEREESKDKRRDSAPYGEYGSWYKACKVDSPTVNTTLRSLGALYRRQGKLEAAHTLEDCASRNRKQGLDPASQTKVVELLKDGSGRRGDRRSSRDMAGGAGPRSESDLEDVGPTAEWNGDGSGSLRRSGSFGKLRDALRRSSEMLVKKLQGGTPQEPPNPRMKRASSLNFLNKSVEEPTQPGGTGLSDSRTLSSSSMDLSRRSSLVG

Row | Target | log2 fold change
1 | LTV1 (UniProt Q96GA3) | -0.095
2 | LMNB1 (UniProt P20700) | 0.064
3 | LNPK (UniProt Q9C0E8) | 0.079
4 | LDAH isoform 2 (UniProt Q9H6V9) | 0.032
5 | IL27RA (UniProt Q6UWB1) | 0.207
6 | KIF2C (UniProt Q99661) | -0.081
7 | LAMP2 (UniProt P13473) | 0.084
8 | LMNB2 (UniProt Q03252) | 0.069
9 | MAP1LC3B2 (UniProt A6NCE7) | -0.035
10 | METAP1D (UniProt Q6UB28) | -0.035
11 | LIMD1 (UniProt Q9UGP4) | -0.01
12 | MED17 (UniProt Q9NVC6) | -0.018
13 | KIF3A (UniProt Q9Y496) | 0
14 | IKZF1 (UniProt Q13422) | 0.039
15 | KSR1 (UniProt Q8IVT5) | 0.126
16 | MAIP1 (UniProt Q8WWC4) | 0.095
17 | LPGAT1 (UniProt Q92604) | 0.12
18 | LTO1 (UniProt Q8WV07) | -0.001
19 | LARP4 isoform 4 (UniProt Q71RC2) | -0.125
20 | IMMP1L (UniProt Q96LU5) | 0.016

Row | Target | log2 fold change
21 | LRBA (UniProt P50851) | 0.031
22 | LMBRD2 (UniProt Q68DH5) | -0.021
23 | MAP2K2 (UniProt P36507) | 0.007
24 | ITM2B (UniProt Q9Y287) | 0.138
25 | IPO13 (UniProt O94829) | 0.008
26 | ILRUN (UniProt Q9H6K1) | 0.09
27 | IRF2BPL (UniProt Q9H1B7) | -0.027
28 | LDLR (UniProt P01130) | 0.008
29 | LUC7L3 (UniProt O95232) | 0.011
30 | MAP2K7 isoform 4 (UniProt O14733) | 0.048
31 | MDC1 (UniProt Q14676) | -0.045
32 | MAP2K1 (UniProt Q02750) | 0.029
33 | MARK3 (UniProt P27448) | -0.063
34 | KIF21A isoform 4 (UniProt Q7Z4S6) | -0.126
35 | LEMD3 (UniProt Q9Y2U8) | 0.069
36 | KDM5D isoform 3 (UniProt Q9BY66) | -0.072
37 | IK (UniProt Q13123) | -0.096
38 | KLC2 (UniProt Q9H0B6) | 0
39 | INPP5B (UniProt P32019) | -0.043
